Results on 90 compounds are retold here after PubChem BioAssay AID1851 (National Center for Advancing Translational Sciences (NCATS), 2009).

Values joined by “and” are separate entries in the source; they are usually repeats but may differ in a detail not shown here. Equal values may be shown once. Among all 16,000 compounds or so, about 5,100 (32%) were called active. About 25% were inconclusive and are not listed. This is one part of the list. Unmarked numbers belong to inactive results. Calls come from the whole dose curve; as a rule, active = well fitted curve in the direction sought with a large enough effect; inconclusive = small, poorly fitted or top-dose-only effect, or effect the other way; inactive = no such curve, though single readings can be large or run the other way.
% is set by controls: 0 for no effect and ±100 for the full control effect.

The target in this experiment is Cytochrome P450 3A4 (Homo sapiens) (UniProt P08684). The experiment can be described thus: Cytochrome panel assay with activity outcomes. The settings on record: recombinant CYP, pro-luciferin dealkylation, luminescence, p450-cyp3a4; series mostly up to 57.1 µM; activity, negative = inhibition: at the top concentration.
Chain of Cytochrome P450 3A4 (Homo sapiens) (P08684 whole entry, looked up): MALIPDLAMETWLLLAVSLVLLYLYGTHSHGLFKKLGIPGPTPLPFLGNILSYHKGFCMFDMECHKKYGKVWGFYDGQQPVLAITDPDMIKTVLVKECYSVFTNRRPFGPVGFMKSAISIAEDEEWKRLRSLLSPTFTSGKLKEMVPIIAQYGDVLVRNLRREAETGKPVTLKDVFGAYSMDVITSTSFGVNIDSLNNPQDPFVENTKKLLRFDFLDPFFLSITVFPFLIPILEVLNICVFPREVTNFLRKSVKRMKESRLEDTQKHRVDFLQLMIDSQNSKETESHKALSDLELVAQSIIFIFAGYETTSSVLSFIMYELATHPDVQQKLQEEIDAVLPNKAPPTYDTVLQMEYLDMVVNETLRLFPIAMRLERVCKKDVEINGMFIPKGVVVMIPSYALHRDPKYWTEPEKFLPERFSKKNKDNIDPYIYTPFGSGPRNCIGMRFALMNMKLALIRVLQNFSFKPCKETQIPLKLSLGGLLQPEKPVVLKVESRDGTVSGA
For the compound `Cc1cc(C)nc(NC(=O)CCCC(=O)O)c1`, the “activity, negative = inhibition” value was 1.45%.
What is called AC50 is the concentration at which the activity in the assay is half-maximal. Regarding `COCCNc1ncnc2ccc(-c3cccc(OC)c3)cc12`, the AC50 was 12.6 µM (active).
The same measure, in the same setting: in the case of `CN1CCN(c2ncncc2-c2ccccc2Cl)CC1` it was 1.58 µM (active); in that of `c1ccc(CNc2ncncc2-c2cccnc2)cc1`, 1.26 µM (active); in that of `COc1ccccc1CCn1c(=O)c(-c2cc(F)cc(F)c2)nc2cncnc21`, 0.398 µM (active).
As to `CCN(Cc1ccccc1)Cc1cccc([N+](=O)[O-])c1`, the “activity, negative = inhibition” value is 9.2%.
As to `O=S(=O)(c1ccccc1)N1CCC2(CCCN(c3cccc(-c4ccccc4)c3)C2)CC1`, the AC50 was 3.98 µM (active).
Still for that read-out and setting: as for `CCOc1cc(/C=C2/C(=N)N3C=CSC3=NC2=O)ccc1OCCCOc1ccccc1C`, the figure is 15.8 µM (active).
On the same count and under the same terms, in the case of `C=C(C)c1cccc(C(C)(C)NC(=O)Nc2cc(C)ccc2OC)c1` it was 10 µM (active).
For the compound `CCCCSCc1nc2nc(Cl)c(Cl)nc2[nH]1`, the activity, negative = inhibition was -27.9% [at 11.4 µM].
Same read-out and setting: as for `CC(C)=NO[C@@H](C)c1cn([C@H](CO)Cc2ccccc2)nn1`, the figure is -28.8% [at 11.4 µM] and -23.4% [at 11.4 µM].
With `Cc1ccc(CS(=O)(=O)CCC(=O)N2CCOCC2)cc1`, the “activity, negative = inhibition” value was -2.96%.
On to `COc1c(/C=N/Nc2ccc([N+](=O)[O-])cc2[N+](=O)[O-])c(C)nn1-c1ccccc1`, for which the “activity, negative = inhibition” value was -17.2%.
On to `CCC1CCCCN1CCn1c(=S)[nH]c2cc(OC)c(OC)cc2c1=O` (stereo not given), for which the AC50 was 14.1 µM (active).
Take `N#C/C(=C\c1ccccc1)c1nc2ncccc2[nH]1`: the activity, negative = inhibition is -24% [at 2.29 µM].
Still for that read-out and setting: as for `OC[C@@H](O)COc1cccc2ccccc12`, the figure is -23%.
Still for that read-out and setting: as for `Clc1ccc(Cn2c(-c3cccnc3Cl)nc3ccccc32)c(Cl)c1`, the figure is -20.9% [at 2.29 µM].
As for `CCN1CCC[C@@H]1CNC(=O)c1cc(S(N)(=O)=O)ccc1OC`, the “activity, negative = inhibition” value was -4.15%.
Still for that read-out and setting: as for `CC(=O)NNc1nc2ccccc2s1`, the figure is -8.59%.
On the same count and under the same terms, in the case of `COC(=O)N1CCC2(CC1)CN(C(=O)Nc1cccc(C#N)c1)C2` it was 13.1%.
As to `O=C(O)/C=C\c1ccc(O)c(O)c1`, the activity, negative = inhibition is -6.21% [at 25.6 µM].
On the same count and under the same terms, as for `Cc1cc(=Nc2ccc3c(c2)c(N)cc(C)[n+]3C)nc(N)n1C`, the figure is 3.03% [at 11.4 µM]; as for `CC(C)OC(=O)C(C#N)c1nc2ccccc2nc1N1CCN(Cc2ccccc2)CC1` (stereo not given), 11%.
Regarding `COc1cccc(-c2cc(C(F)(F)F)n3ncc(S(=O)(=O)c4ccccc4)c3n2)c1`, the AC50 was 3.98 µM (active).
Take `COc1cccc(OC)c1OCCNC[C@@H]1COc2ccccc2O1`: the AC50 was 2 µM (active) and 2.51 µM (active).
Take `CCC(Sc1nc2cc3c(cc2c(=O)n1Cc1ccco1)OCO3)C(=O)Nc1cccc(OC)c1` (stereo not given): the AC50 is 1.26 µM (active).
For `Cc1cc(C)n(-c2nc3ccccc3c(=O)n2OCc2ccc(Cl)cc2)n1`, the AC50 was 14.1 µM (active).
Still for that read-out and setting: in the case of `CCC(=O)Nc1ccc(NC(=O)CSc2nnnn2-c2cccnc2)cc1C` it was 3.55 µM (active); in that of `CC(=O)NCCNc1ncnc2ccc(-c3ccccc3C)cc12`, 12.6 µM (active); in that of `C=CCSc1nc(Oc2ccccc2)c2sccc2n1`, 10 µM (active).
As for `CC(C)NC(=O)N1CCC2(CC1)CCN(C(=O)c1cccn1C)CC2`, the “activity, negative = inhibition” value was -9.8%.
`COc1cccc(Cn2c(=O)cnc3cnc(OCc4ccccc4)nc32)c1`: the AC50 was 12.6 µM (active).
On the same count and under the same terms, as for `CC[C@H]1C2=C3C(CC[C@H]4C(OCc5ccc(F)cc5C(F)(F)F)OC[C@](C)([C@@H]34)N(C(=O)OC(C)(C)C)C2)C2COC(=O)OCC21` (stereo not given in full), the figure is 20 µM (active).
Turning to `Cc1ccccc1-c1ccc2ncnc(N3CCN(C)CC3)c2c1`, the AC50 was 3.98 µM (active).
Regarding `CCOC(=O)Nc1ccc(C)cc1NC(=O)OCC`, the activity, negative = inhibition was 4.11% [at 2.29 µM].
Still for that read-out and setting: in the case of `CCCCNC(=O)C1CC(=O)N(CCC(C)C)C1` (stereo not given) it was 0.276% [at 11.4 µM].
`O=C(Nc1cccc(F)c1)N1CCC2(CCNCC2)CC1`: the “activity, negative = inhibition” value is 7.63%.
Same read-out and setting: as for `CC1(C)OC(=O)C(=CNCC(O)c2ccccc2)C(=O)O1` (stereo not given), the figure is 20.4% [at 11.4 µM].
Turning to `Cc1ccc(N(C(=O)c2csnn2)C(C(=O)NC(C)(C)C)c2cccs2)cc1` (stereo not given), the AC50 was 7.08 µM (active).
Still for that read-out and setting: in the case of `O=C1C2ON(c3ccccc3)C(c3ccncc3)C2C(=O)N1c1ccccc1` (stereo not given) it was 14.1 µM (active).
In the case of `CCOC(=O)c1[nH]c(C)c(C)c1C`, the “activity, negative = inhibition” value is -10.8%.
The same measure, in the same setting: in the case of `CCCCCc1nc2c(=O)[nH]c3ccccc3c2o1` it was -8.01%; in that of `COc1ccc([C@H](O)c2ccccn2)cc1`, -5.07% [at 11.4 µM].
On the same count and under the same terms, in the case of `COc1ccc(NC(=O)COC(=O)Cn2c(C)nc3ccccc32)cc1OC` it was 8.93% [at 2.29 µM]; in that of `Cc1cc2cccc(C)c2nc1SCC(=O)N(C)c1nc(-c2ccccc2)cs1`, -5.62%.
As to `COc1ccc(Oc2ncc3ncc(=O)n(C[C@H]4CCCO4)c3n2)cc1`, the AC50 was 12.6 µM (active).
Still for that read-out and setting: as for `COc1ccc(NC(=O)N(C2CCCCC2)C(C)c2cccnc2)c(OC)c1` (stereo not given), the figure is 10 µM (active).
Regarding `O=C(O)c1ccccc1C(=O)Nc1nccs1`, the “activity, negative = inhibition” value is -3.78%.
As for `O=C1CC(N2CCN(CCc3ccccn3)CC2)C(=O)N1c1ccc(Cl)cc1` (stereo not given), the “activity, negative = inhibition” value was -14.5%.
`N=C(N)CCNC(=O)[C@@H]1CCC(N)=N1`: the activity, negative = inhibition is -7.02% [at 11.4 µM].
On the same count and under the same terms, in the case of `O=C(NCC1CCCO1)/C(=C\c1ccco1)NC(=O)c1ccccc1` (stereo not given) it was -22.7%; in that of `COCCn1c(=O)c(-c2cc(F)cc(F)c2)nc2cnc(N3CCN(C)CC3)nc21`, -6.67%.
Regarding `S=c1[nH]nc(CSCc2ccccc2Cl)n1-c1ccccc1`, the AC50 was 7.94 µM (active).
Same read-out and setting: in the case of `CCc1cc2c(nc1CC)CCN(CC/C(C)=N/O[C@@H](C)c1cn([C@H](CO)Cc3ccccc3)nn1)C2` it was 3.16 µM (active) and 3.98 µM (active).
Take `CCCCCCCCn1cc(C(C)=O)c(=O)[nH]c1=O`: the activity, negative = inhibition was -12.5% [at 2.29 µM].
For `COCCNc1nc(-c2ccccc2C(F)(F)F)nc2ccccc12`, the AC50 is 12.6 µM (active).
The same measure, in the same setting: in the case of `COc1ccc(NS(=O)(=O)c2ccc(NC(=O)c3cnn4c(C(F)F)cc(-c5ccc(C)cc5)nc34)cc2)cc1` it was 1.26 µM (active).
With `Cc1ccc(C)c(NC(=O)Cn2nnc(C(=O)NCc3cccs3)c2N)c1`, the “activity, negative = inhibition” value is -15.7%.
As to `NC1(C(=O)O)C[C@H](C(=O)O)[C@H](C(=O)O)C1` (stereo not given in full), the “activity, negative = inhibition” value was -6.99%.
The same measure, in the same setting: as for `C=CC1=C(C(=O)O)N2C(=O)[C@@H](NC(=O)/C(=N\OCC(=O)O)c3csc(N)n3)[C@@H]2SC1`, the figure is -9.56% [at 25.6 µM].
With `O/N=C/c1ccccc1OCc1ccc(Cl)cc1`, the AC50 is 12.6 µM (active).
Turning to `CCC1(C)Cc2c(sc3nnn(CC(=O)Nc4ccc(C)cc4)c(=O)c23)CO1` (stereo not given), the AC50 is 14.1 µM (active).
Still for that read-out and setting: as for `COc1ccc(O[C@H]2C=C[C@@H](c3ccccc3)O[C@H]2COC(=O)CC/C(C)=N\O[C@@H](C)c2cn([C@H](CO)Cc3ccccc3)nn2)cc1`, the figure is 3.98 µM (active) and 5.01 µM (active).
For `COCC(=O)N1CCC2(CC1)CN(C(=O)Nc1ccccc1)C2`, the “activity, negative = inhibition” value was -5.28%.
Still for that read-out and setting: as for `CCc1ccc(NC(=O)C2CCN(S(=O)(=O)c3c(C)[nH]c(=O)[nH]c3=O)CC2)cc1`, the figure is -15.2%; as for `Cn1sc(NC(=O)c2ccccc2)nc1=O`, 0.56%.
Take `Cc1cccc(CNc2cc(-c3ccoc3)ncn2)c1`: the AC50 is 7.94 µM (active).
Consider `O=C(CSc1nc2ccccc2[nH]1)Nc1c(F)cccc1F`, for which the AC50 was 14.1 µM (active).
On the same count and under the same terms, in the case of `O=C(N/N=C\c1cn(-c2ccccc2)nc1-c1ccccc1)c1ccc2c(c1)OCO2` it was 1.58 µM (active).
`Cc1cnc(CNc2ccnc(-c3cccnc3)n2)cn1`: the AC50 was 5.01 µM (active).
With `Cc1ccccc1NC(=S)NN1CCN(C)CC1`, the “activity, negative = inhibition” value is 10.1%.
Take `NCCn1c(=O)c(CCc2ccccc2)nc2cncnc21`: the AC50 was 15.8 µM (active).
Consider `C[C@@H](C(=O)O)c1ccc(C[C@@H]2CCCC2=O)cc1`, for which the “activity, negative = inhibition” value was 7.6%.
Consider `O=C1CC2(CCCC2)CC(=O)N1CCCCNC[C@H]1COc2ccccc2O1`, for which the AC50 is 0.631 µM (active).
On the same count and under the same terms, as for `O=C(c1cc2sccc2n1Cc1ccccc1)N1CCN(c2nc3ccccc3s2)CC1`, the figure is 0.631 µM (active).
With `Cc1ccccc1-c1cncnc1Nc1ccccc1`, the AC50 was 0.631 µM (active).
The same measure, in the same setting: as for `COC(=O)c1ccccc1NC(=O)C1CCN(C(=O)c2ccc(OC)cc2)CC1`, the figure is 6.31 µM (active).
Regarding `CN(C)CCCN1c2ccccc2Sc2ccc3ccccc3c21`, the activity, negative = inhibition was -13.6% [at 11.4 µM].
Still for that read-out and setting: as for `CCCCN(CC)S(=O)(=O)c1ccc(C(=O)Nc2nnc(CSC)o2)cc1`, the figure is 2.56% [at 11.4 µM].
With `CCOC(=O)c1ccccc1Oc1c(F)c(F)nc(NCCO)c1F`, the “activity, negative = inhibition” value is -28.7%.
Turning to `O=c1[nH]cc(CS(=O)(=O)Cc2c[nH]c(=O)[nH]c2=O)c(=O)[nH]1`, the activity, negative = inhibition is -10.9% [at 11.4 µM].
The same measure, in the same setting: in the case of `CN(C)c1ncnc2c1ncn2CCn1cnc2c(N(C)C)ncnc21` it was 8.51% [at 11.4 µM].
For the compound `CCCS(=O)(=O)N1CCCC(C(=O)NCCN2CCC(Cc3ccccc3)CC2)C1` (stereo not given), the “activity, negative = inhibition” value was -15.8%.
Regarding `O=C(/C=C\c1ccc(O)c(O)c1)OCCc1ccccc1`, the AC50 is 15.8 µM (active).
Consider `Cc1onc(-c2ccccc2Cl)c1C(=O)Nc1nnc(Cc2ccc(Cl)cc2)s1`, for which the AC50 is 3.16 µM (active).
Turning to `O=C(Cc1ccccc1)N/N=C\c1ccc(Br)o1`, the “activity, negative = inhibition” value was -20.2%.
Still for that read-out and setting: as for `N#Cc1cccc(-c2nc3cnc(Nc4ccccc4)nc3n(C[C@H]3CCCO3)c2=O)c1`, the figure is -14.4%; as for `Cn1c(=S)c2[nH]c(SCCCc3ccccc3)nc2n(C)c1=O`, -26.2% [at 11.4 µM].
In the case of `O=C(CCCn1c(=S)[nH]c2ccc(Br)cc2c1=O)N1CCN(c2ccccn2)CC1`, the half-maximal activity concentration (AC50) was 1.26 µM (active).
On to `Cn1c(OCc2ccc3c(c2)OCO3)nc2c1c(=O)n(Cc1ccc(Cl)c(Cl)c1)c(=O)n2C`, for which the AC50 was 3.55 µM (active).
